Only some compounds are listed: those with a hit (about 5.3% of all), similar ones and a draw of the others.
HIF activator – HIF pathway transcriptional activation; AID 1910; hit rate 0.32% among 300,000; activation, % at 7.5 µM (by protocol); U2OS HRE-luciferase reporter, luminescence; normalized: DMSO 0%, desferrioxamine 100%;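 active means mean activation of at least 10% of the iron chelator positive control signal, with at least half of replicates also reaching 10%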
ALR inh – inhibitors of human sulfhydryl oxidase ALR; AID 485317; hit rate 3.8% among 290,000; purified ALR, DTT oxidation, H2O2 HRP-luminol luminescence; inhibition, % (no concentration beside the values);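 active means mean replicate inhibition above about 79%, with every replicate also reaching it, limit read from the data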
Target sequence (P55789 whole entry, looked up): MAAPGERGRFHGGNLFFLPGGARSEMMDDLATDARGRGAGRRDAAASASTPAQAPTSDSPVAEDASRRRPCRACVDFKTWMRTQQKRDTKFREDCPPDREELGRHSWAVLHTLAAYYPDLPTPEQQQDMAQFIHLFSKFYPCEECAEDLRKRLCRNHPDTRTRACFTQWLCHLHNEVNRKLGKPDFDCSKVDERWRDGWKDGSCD
PfM18AAP inh – blocks P. falciparum M18 aspartyl aminopeptidase; recombinant PfM18AAP, H-Glu-NHMec fluorogenic cleavage; inhibition, % at 7.35 µM; hit rate 1.2% among 290,000; AID 1822;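 active means inhibition above the campaign mean inhibition over all tested compounds plus 3 SD, cut at about 28% in these data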;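 further: 0% = plate median of test compound wells and 100% = 2 mM ZnCl2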
Mot1-301 SUMO – inhibitors of SUMOylation pathway: yeast Mot1-301 growth rescue | hit rate 1% among 320,000 | growth rescue, % at 18.8 µM | S. cerevisiae Mot1-301 growth rescue, ATP luminescence, 38.5C; percent above DMSO median, 100 means doubled;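 active means every valid replicate shows activation above 250% relative to neutral control wells; inactive means the rest, any valid replicate at or below 250%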;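 further: OY570 slx delta 5 strain wells were the positive control but not used for scaling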
The depositor's hits bear a star; / = no result given; + = active, no number.

SMILES | HIF activator | ALR inh | PfM18AAP inh | Mot1-301 SUMO
COCCNC(=O)Cn1cc(C(=O)c2ccccc2F)c2ccccc21 | 0.6 | 1.6 | 1.1 | -13.2
Cc1ccc2c(c1)c(=O)c1c3n2CCN(CC2CO2)C3CC1 (stereo not given) | 0.0 | -25.8 | 1.9 | 125.4
FC(F)(F)c1ccccc1CCN1CCNCC1 | 1.4 | 0.9 | 6.7 | -17.1
CC(C)CCCn1c(O)c(/C=C2/C=CC=N2)c(=O)[nH]c1=O | 0.9 | 97.5* | 12.6 | -10.4
O=C1Nc2ccccc2/C1=C/c1cnc[nH]1 | -0.5 | -4.4 | 3.0 | -13.3
Cn1c(O)c(C(=N)COc2ccccc2)c(=O)n(C)c1=O | 0.1 | 0.2 | -1.4 | 0.0
O=C1C2CCN(CC2)[C@@H]1Cc1ccc2ccccc2c1O | 0.8 | 81.3* | -2.2 | -11.5
COC(=O)CSC1=NP(=S)(SCC(=O)OC)N2CCCC2=C1C#N (stereo not given) | -0.3 | 98.1* | 11.4 | 1.6
Cc1cc(/C=C2\C(=O)NC(=O)N(c3ccc(F)cc3)C2=O)c(C)n1-c1cccc(C(=O)O)c1 | 0.0 | 29.0 | 13.1 | 7.7
O=c1[nH]c(=S)n(-c2ccccc2F)c(O)c1C=Nc1ccc(N2CCOCC2)cc1 | 0.3 | 38.9 | 18.1 | +
Cn1c(O)c(C(=Nc2ccccc2)SCc2ccc(Cl)cc2)c(=O)n(C)c1=O | 1.2 | 98.2* | 6.3 | -1.5
CC(C)CNP(=S)(c1ccccc1)C(C)(C)C (stereo not given) | 0.2 | -4.1 | -10.9 | 29.2
CN1C(=O)C(Cc2cccc3ccccc23)C(=O)N(C)C1=O | 0.2 | 22.9 | 0.1 | 15.6
O=c1[nH]c(=O)n(C2CCCCCC2)c(O)c1C=NCc1cccnc1 | -0.2 | 1.1 | 3.2 | -3.8
CC(=O)O[C@H]1CC[C@@]2(C)C(=CC[C@@H]3[C@@H]2CC[C@]2(C)C(=O)CC[C@@H]32)C1 | / | -5.0 | / | 483.0*
COc1cccc(-n2c(=S)[nH]c3ccccc3c2=O)c1 | -0.6 | 59.9 | -7.9 | -1.5
CN=C(SCc1cc2c(cc1Cl)OCO2)c1c(O)n(C)c(=O)n(C)c1=O | -0.1 | 100.5* | 11.0 | -4.4
CC(=O)c1cc(C(C)=O)c(C)[n+](C)c1C | -0.2 | / | -8.6 | 195.0
CCOP(=O)(OCC)C(O)c1ccc(OC)c(OC)c1 (stereo not given) | -0.2 | 98.8* | -5.3 | -4.7
CC1=NN(Cc2c[nH]c3ccccc23)C(C)(C)C1 | 0.3 | -2.6 | 3.1 | -21.3
COC(=O)C1=C(c2ccc(OCc3ccccc3)cc2)C[C@@H]2CC[C@H]1N2C(=O)NCc1cccc(C(F)(F)F)c1 | / | -4.3 | / | 1.6
CC/C(=N\Nc1ccccc1)c1c(O)n(-c2ccc(OC)cc2)c(=O)[nH]c1=O | / | 98.7* | 14.7 | 183.8
CCOP(=O)(C#Cc1ccccc1)C(O)c1ccc(Br)cc1 (stereo not given) | 0.3 | -2.8 | -1.2 | 1.3
COc1ccc(-c2cc(=Nc3cccc(C(=O)O)c3)c3cc(C)ccc3o2)cc1 | -2.3 | 96.1* | 9.1 | -12.0
O=C(CSC1c2ccccc2-c2ccccc21)N/N=C/c1ccccc1O | 9.9* | 97.9* | 14.3 | 18.5
SMILES | HIF activator | ALR inh | PfM18AAP inh | Mot1-301 SUMO
O=S(=O)(c1ccc(Cl)cc1)c1ccc(Cl)cc1 | / | -11.7 | / | 221.8
O=C1CSC2(CN3CCC2CC3)N1 (stereo not given) | -0.2 | -2.9 | 0.1 | -6.2
COC(=O)[C@]12OC[C@]34C([C@@H](O)[C@@H]1O)[C@]1(C)CC(=O)C(O)=C(C)[C@@H]1C[C@H]3OC(=O)[C@H](O)[C@@H]24 (stereo not given in full) | 20.8* | -8.1 | / | 7.4
N#CC(C#N)=Cc1ccc(O)c(O)c1 | / | 98.1* | / | 4.2
COc1ccc2c(c1)NP(=S)(Oc1ccccc1)N2 (stereo not given) | 1.8 | 98.4* | -32.3 | -2.0
COC(=O)C1=C(c2c(C)noc2C)C[C@@H]2CC[C@H]1N2C(=O)NCCCOC(C)C | / | -4.1 | / | -11.5
O=C(c1cc(Br)ccc1Cl)N1CCC2(CC1)OCCO2 | 420.8* | -7.1 | 2.3 | -4.1
COc1ccc2c(c1)/C(=C/c1cnc[nH]1)C(=O)N2 | 9.9* | 70.0 | 1.7 | -23.0
O=P(CN1CCN(c2ccccc2)CC1)(N1CCCCC1)N1CCCCC1 | -0.2 | 99.2* | -5.6 | -21.7
CC(C)(C)C(=O)O[C@H]1CC[C@@]2(C)C(=CC(=O)C3C2CC[C@]2(C)C(=O)CCC32)C1 (stereo not given in full) | / | -7.2 | / | 13.9
O=C(CSC1c2ccccc2-c2ccccc21)N/N=C/c1ccc(C(=O)O)cc1 | 0.0 | -4.7 | 1.5 | 25.9
CCCC(C)C1(CC)C(=O)NC(=Nc2ccc(OC)cc2)NC1=O (stereo not given) | -0.4 | / | -4.3 | -9.4
COCCNC(=O)Cn1cc(C=C2C(=O)NC(=O)NC2=O)c2ccccc21 | -7.6 | 10.9 | 30.9* | -19.5
C[C@]12CC(=CO)C(=O)C[C@@H]1CC[C@@H]1[C@@H]2CC[C@@]2(C)[C@H]1CC[C@]2(C)O | / | / | -2.1 | /
C1CCCN(C2CCNCC2)CC1 | -1.4 | 2.4 | -3.3 | -0.1
O=c1[nH]c(=O)n(CCC2=CCCCC2)c(O)c1/C=N/Nc1ccccc1 | 0.7 | 98.2* | -1.4 | 291.4*
COc1ccc(OCC(=O)N2CCCC(N3CCN(c4ccccc4C)CC3)C2)cc1 (stereo not given) | -0.6 | 23.7 | 1.6 | -0.5
c1ccc(CCN2CCC(N3CCN(c4ccccc4)CC3)CC2)cc1 | 0.0 | 98.9* | 2.6 | 23.2
O=C(N/N=C1/CN2CCC1CC2)c1cc2ccccc2cc1O | -0.1 | 50.9 | 5.2 | -2.8
Cn1c(NN=O)nc2ccccc21 | 65.8* | -10.4 | 7.8 | 5.9
O=c1[nH]c(=S)[nH]c(O)c1N=Nc1ccc(S(=O)(=O)N2CCOCC2)cc1 | -0.6 | 95.3* | 11.7 | 0.4
O=c1[nH]c(=O)n(Cc2ccc(F)cc2)c(O)c1/C=N/Nc1ccccc1 | -0.1 | 98.6* | 9.0 | 133.4
COc1ccc(-c2cc(=NCCCCCC(=O)O)c3cc(C)ccc3o2)cc1 | 1.9 | / | 2.3 | /
CN(C)C1(c2nnnn2CCOC(=O)Nc2ccc(Cl)cc2)CCCCC1 | 0.0 | 5.9 | 0.6 | -6.9
CC[C@H](C)[C@@H]1O[C@@]2(C=CC1C)CC1C[C@@H](CC=C(C)C(O[C@H]3CC(OC)C(O[C@H]4CC(OC)C(O)C(C)O4)C(C)O3)C(C)C=CC=C3CO[C@@H]4C(O)C(C)=C[C@@H](C(=O)O1)[C@]34O)O2 (stereo not given in full) | / | -8.5 | / | -8.2
COc1ccccc1N1C(=O)NC(=O)C2(Cc3cc(C)ccc3N(C)C2)C1=O (stereo not given) | -0.6 | -1.0 | 18.6 | 21.4
Cc1oc(-c2ccc(Cl)cc2)nc1CS(=O)CC(=O)N1CCC2(CC1)OCCO2 (stereo not given) | 0.4 | 98.5* | 7.6 | -4.2
S=P(Nn1cnnc1)(c1ccc(Br)cc1)c1ccc(Br)cc1 | 0.4 | -2.6 | 29.2* | -10.1
Cc1oc(-c2ccccc2F)nc1CS(=O)CC(=O)N1CCC2(CC1)OCCO2 (stereo not given) | 0.7 | 98.9* | 0.3 | -15.0
N#Cc1cc(F)c(N2CCNCC2)cc1Cl | -0.1 | 93.4* | -7.5 | -33.9
